Assay results taken from article PMC7862700, “An all-to-all approach to the identification of sequence-specific readers for epigenetic DNA modifications on cytosine”.

Each sequence was assayed against T1, ETS2 (Homo sapiens, UniProt P15036 1-469) (assay: DAPPL (digital affinity profiling via proximity ligation, sequencing); 10 mM Tris-HCl pH 7.5, 50 mM NaCl, 1 mM DTT, 4% glycerol, room temperature, 30 min; GST-TFs on glutathione beads, 16-mer random dsDNA library, 0.1% formaldehyde crosslink after washing; high values mean tight binding). Conditions: protein: recombinant; tags: N-terminal GST; dsDNA, one strand shown.
T1 sequence: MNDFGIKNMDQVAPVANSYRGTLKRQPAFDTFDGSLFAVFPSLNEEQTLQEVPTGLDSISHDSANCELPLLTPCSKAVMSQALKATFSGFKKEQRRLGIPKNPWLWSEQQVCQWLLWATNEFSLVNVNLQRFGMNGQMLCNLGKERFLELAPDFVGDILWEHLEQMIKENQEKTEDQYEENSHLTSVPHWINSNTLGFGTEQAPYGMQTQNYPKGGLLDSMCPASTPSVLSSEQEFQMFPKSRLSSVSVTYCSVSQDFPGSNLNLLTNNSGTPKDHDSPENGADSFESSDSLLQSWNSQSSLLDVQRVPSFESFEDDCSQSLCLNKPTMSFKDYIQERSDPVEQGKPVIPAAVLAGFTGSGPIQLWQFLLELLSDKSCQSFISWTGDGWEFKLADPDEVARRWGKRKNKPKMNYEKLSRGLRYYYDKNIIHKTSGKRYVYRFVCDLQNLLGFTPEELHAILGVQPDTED
Procedure, shortened: (§1)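 Pools were built from human transcription factors expressed in yeast as GST fusions, captured on glutathione beads and DNA-barcoded, along with a tag-only sample. Incubation with 200 nmole of a 16-mer random double-stranded DNA library lasted 30 min at room temperature in Tris/NaCl/DTT/glycerol buffer, and was followed by washing, 0.1% formaldehyde crosslinking, proximity ligation, PCR amplification and Illumina NextSeq500 sequencing. Binding signal is the quotient of each hexamer's read frequency for a factor and its frequency for the tag-only sample.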

| Sequence | binding signal |
| --- | --- |
| AGATTA | 1 fold enrichment (6-mer frequency, TF over GST control) |
| AGGCTT | 1.04 fold enrichment (6-mer frequency, TF over GST control) |
| AGAATA | 1 fold enrichment (6-mer frequency, TF over GST control) |
| ATTAGT | 1.01 fold enrichment (6-mer frequency, TF over GST control) |
| GCCTGG | 1.02 fold enrichment (6-mer frequency, TF over GST control) |
| GCCTAG | 1 fold enrichment (6-mer frequency, TF over GST control) |
| GCGATA | 1.04 fold enrichment (6-mer frequency, TF over GST control) |
| CGAATG | 1.14 fold enrichment (6-mer frequency, TF over GST control) |
| TTAGGC | 1.01 fold enrichment (6-mer frequency, TF over GST control) |

Each sequence was assayed against T2, SPDEF (Homo sapiens, UniProt O95238 1-335) in the same assay as above. Conditions: protein: recombinant; tags: N-terminal GST; dsDNA, one strand shown.
T2 sequence: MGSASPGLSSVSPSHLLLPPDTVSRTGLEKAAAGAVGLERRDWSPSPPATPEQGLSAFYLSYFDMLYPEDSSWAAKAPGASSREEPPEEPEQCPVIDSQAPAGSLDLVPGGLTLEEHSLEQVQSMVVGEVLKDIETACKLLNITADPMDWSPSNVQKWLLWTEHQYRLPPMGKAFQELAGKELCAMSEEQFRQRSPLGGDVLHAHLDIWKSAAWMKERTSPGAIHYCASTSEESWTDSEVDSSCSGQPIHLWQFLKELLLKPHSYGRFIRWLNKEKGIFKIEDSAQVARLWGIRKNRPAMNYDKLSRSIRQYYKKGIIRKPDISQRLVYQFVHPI
Procedure, shortened: as §1

| Sequence | binding signal |
| --- | --- |
| AGATTA | 1.05 fold enrichment (6-mer frequency, TF over GST control) |
| TAGACA | 1.03 fold enrichment (6-mer frequency, TF over GST control) |
| AGAATA | 1.04 fold enrichment (6-mer frequency, TF over GST control) |
| ATTAGT | 1.06 fold enrichment (6-mer frequency, TF over GST control) |
| GAATAG | 1.02 fold enrichment (6-mer frequency, TF over GST control) |
| GCGAAT | 1.08 fold enrichment (6-mer frequency, TF over GST control) |
| GCGATC | 1.04 fold enrichment (6-mer frequency, TF over GST control) |

The sequences below were run against T3, ETV7 (Homo sapiens, UniProt Q9Y603 1-341) in the same assay as above. Conditions: protein: recombinant; tags: N-terminal GST; dsDNA, one strand shown.
T3 sequence: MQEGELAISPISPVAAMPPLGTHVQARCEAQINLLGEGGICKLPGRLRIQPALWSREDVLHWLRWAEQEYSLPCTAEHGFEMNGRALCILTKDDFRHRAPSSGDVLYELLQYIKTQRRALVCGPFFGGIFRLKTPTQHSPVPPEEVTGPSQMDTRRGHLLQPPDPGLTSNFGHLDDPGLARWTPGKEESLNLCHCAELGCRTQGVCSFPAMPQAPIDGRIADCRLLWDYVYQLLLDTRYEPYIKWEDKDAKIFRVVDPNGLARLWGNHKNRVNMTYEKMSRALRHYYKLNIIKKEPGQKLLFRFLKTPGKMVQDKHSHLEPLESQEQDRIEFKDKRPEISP
Procedure, shortened: as §1

| Sequence | binding signal |
| --- | --- |
| CCAGAA | 1.05 fold enrichment (6-mer frequency, TF over GST control) |
| TAGACA | 1.07 fold enrichment (6-mer frequency, TF over GST control) |
| ATCGCG | 1.05 fold enrichment (6-mer frequency, TF over GST control) |
| AGGCTT | 1.08 fold enrichment (6-mer frequency, TF over GST control) |
| AGAATA | 1.08 fold enrichment (6-mer frequency, TF over GST control) |
| TCGAAA | 1.05 fold enrichment (6-mer frequency, TF over GST control) |
| ACGAAG | 1.07 fold enrichment (6-mer frequency, TF over GST control) |
| CGAAGT | 1.06 fold enrichment (6-mer frequency, TF over GST control) |
| ATTAGT | 1.08 fold enrichment (6-mer frequency, TF over GST control) |
| AGAAGA | 1.01 fold enrichment (6-mer frequency, TF over GST control) |
| GATCAT | 1.04 fold enrichment (6-mer frequency, TF over GST control) |
| GCGAAT | 1.04 fold enrichment (6-mer frequency, TF over GST control) |
| TCGGCT | 1.05 fold enrichment (6-mer frequency, TF over GST control) |
| GCCTAG | 1 fold enrichment (6-mer frequency, TF over GST control) |
| GCGATA | 1.06 fold enrichment (6-mer frequency, TF over GST control) |
| CGAATG | 1.08 fold enrichment (6-mer frequency, TF over GST control) |
| TTAGGC | 1.16 fold enrichment (6-mer frequency, TF over GST control) |

Each sequence was assayed against T4, ELF5 (Homo sapiens, UniProt Q9UKW6-2 1-255) in the same assay as above. Conditions: protein: recombinant; tags: N-terminal GST; dsDNA, one strand shown.
T4 sequence: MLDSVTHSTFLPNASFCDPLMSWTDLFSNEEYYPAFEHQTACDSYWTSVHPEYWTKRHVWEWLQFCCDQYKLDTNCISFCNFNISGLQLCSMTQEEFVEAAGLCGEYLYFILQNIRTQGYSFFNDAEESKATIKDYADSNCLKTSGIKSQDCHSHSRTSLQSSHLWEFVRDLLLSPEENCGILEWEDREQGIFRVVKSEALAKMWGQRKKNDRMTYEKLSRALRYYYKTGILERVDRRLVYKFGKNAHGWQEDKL
Procedure, shortened: as §1

| Sequence | binding signal |
| --- | --- |
| AGGCTT | 1.02 fold enrichment (6-mer frequency, TF over GST control) |
| AGAATA | 1.04 fold enrichment (6-mer frequency, TF over GST control) |
| GCGAAT | 1.04 fold enrichment (6-mer frequency, TF over GST control) |
| GCGATA | 1.02 fold enrichment (6-mer frequency, TF over GST control) |
| AGATAT | 1.06 fold enrichment (6-mer frequency, TF over GST control) |

These sequences were tested against T5, ETV3 (Homo sapiens, UniProt P41162-2 1-143) in the same assay as above. Conditions: protein: recombinant; tags: N-terminal GST; dsDNA, one strand shown.
T5 sequence: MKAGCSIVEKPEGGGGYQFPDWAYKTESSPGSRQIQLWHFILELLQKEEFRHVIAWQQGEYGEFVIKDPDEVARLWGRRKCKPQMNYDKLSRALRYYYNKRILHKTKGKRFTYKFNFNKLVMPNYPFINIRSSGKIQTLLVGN
Procedure, shortened: as §1

| Sequence | binding signal |
| --- | --- |
| CCAGCT | 1 fold enrichment (6-mer frequency, TF over GST control) |
| AGAATA | 1.04 fold enrichment (6-mer frequency, TF over GST control) |
| ATTAGT | 1.01 fold enrichment (6-mer frequency, TF over GST control) |
| GCGAAT | 1.07 fold enrichment (6-mer frequency, TF over GST control) |
| GCGATC | 1 fold enrichment (6-mer frequency, TF over GST control) |

What follows are sequences tested against ETV6 (Homo sapiens, UniProt P41212 1-452) in the same assay as above. Conditions: protein: recombinant; tags: N-terminal GST; dsDNA, one strand shown.
Chain of ETV6 (P41212 whole entry): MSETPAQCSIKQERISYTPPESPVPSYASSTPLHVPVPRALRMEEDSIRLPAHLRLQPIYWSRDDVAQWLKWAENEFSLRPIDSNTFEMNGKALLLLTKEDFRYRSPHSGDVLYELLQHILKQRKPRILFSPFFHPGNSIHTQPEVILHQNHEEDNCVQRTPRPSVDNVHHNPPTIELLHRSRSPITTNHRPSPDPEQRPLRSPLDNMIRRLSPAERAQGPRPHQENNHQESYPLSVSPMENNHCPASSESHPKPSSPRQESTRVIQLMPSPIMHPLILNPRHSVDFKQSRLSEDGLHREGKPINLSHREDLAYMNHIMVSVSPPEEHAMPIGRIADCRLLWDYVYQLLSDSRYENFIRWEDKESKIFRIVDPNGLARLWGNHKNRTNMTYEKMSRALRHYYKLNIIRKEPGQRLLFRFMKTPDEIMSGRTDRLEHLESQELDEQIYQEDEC
Procedure, shortened: as §1

| Sequence | binding signal |
| --- | --- |
| AGATTA | 1.04 fold enrichment (6-mer frequency, TF over GST control) |
| AGAATA | 1.07 fold enrichment (6-mer frequency, TF over GST control) |
| ATTAGT | 1.01 fold enrichment (6-mer frequency, TF over GST control) |
| TAGAAC | 1.09 fold enrichment (6-mer frequency, TF over GST control) |
| GATAAA | 1 fold enrichment (6-mer frequency, TF over GST control) |
| CGAATG | 1.11 fold enrichment (6-mer frequency, TF over GST control) |
| GAATGA | 1.02 fold enrichment (6-mer frequency, TF over GST control) |
| GCGATC | 1 fold enrichment (6-mer frequency, TF over GST control) |
